Experimental data: PubChem BioAssay
The source made the active and inactive calls.

Columns and labels:
[1] = molecular target: Albumin (Bos taurus) (UniProt P02769); experiment: bovine serum albumin binders on microarray, profiling panel, artefact control for SMM control protein annotation, biochemical, small-molecule microarray, Alexa647 label, 635/667 nm fluorescence (AID 1118); details: BSA-A647 binding, fluorescence 635 nm, higher = more signal;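 further: score merges 667 nm emission intensity and signal-to-noise per printed compound spot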
Albumin (Bos taurus), sequence (P02769 whole entry, looked up): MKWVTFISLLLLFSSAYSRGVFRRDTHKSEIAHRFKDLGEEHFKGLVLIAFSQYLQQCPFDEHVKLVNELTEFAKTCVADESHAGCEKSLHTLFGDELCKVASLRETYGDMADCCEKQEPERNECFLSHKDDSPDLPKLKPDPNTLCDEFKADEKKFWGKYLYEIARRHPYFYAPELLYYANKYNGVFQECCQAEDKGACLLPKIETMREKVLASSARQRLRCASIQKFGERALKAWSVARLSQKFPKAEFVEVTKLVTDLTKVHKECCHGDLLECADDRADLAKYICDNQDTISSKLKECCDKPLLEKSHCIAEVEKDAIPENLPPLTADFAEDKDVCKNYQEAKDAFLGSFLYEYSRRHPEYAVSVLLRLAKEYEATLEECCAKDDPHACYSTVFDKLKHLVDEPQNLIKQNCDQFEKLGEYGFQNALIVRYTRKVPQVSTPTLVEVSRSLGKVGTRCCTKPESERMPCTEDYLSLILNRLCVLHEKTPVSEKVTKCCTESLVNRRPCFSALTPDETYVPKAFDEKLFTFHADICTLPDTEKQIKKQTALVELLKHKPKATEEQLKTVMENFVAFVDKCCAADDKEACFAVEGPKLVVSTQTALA

[2] = small-molecule microarray binders of probe aXIP, primary screen, biochemical, NeuroSMM set, 635/667 nm fluorescence (AID 1119); details: higher = more signal, called active from +8 up or from −8 down;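 further: probe is the protein aXip251-270 applied at 1 µg/mL to compound-printed slides; binding of probe to printed compounds measured as 667 nm fluorescence plus signal to noise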
[3] = small-molecule binders of probe aNOTCH3, primary screen, biochemical, small-molecule microarray, 635/667 nm fluorescence (AID 1120); details: higher = more signal;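 further: probe is a biotin-tagged antibody raised against NOTCH3 rather than NOTCH3 protein; score merges spot fluorescence near 667 nm with spot signal to noise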
[4] = small-molecule binders of probe aNOTCH2, primary screen, biochemical, small-molecule microarray, 635/667 nm fluorescence (AID 1121); details: higher = more signal;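 further: score merges feature fluorescence read at 667 nm with its signal to noise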
[5] = molecular target: Carbonic anhydrase 2 (Homo sapiens) (UniProt P00918); experiment: CAII small-molecule binders, profiling panel, biochemical, small-molecule microarray, Alexa647-labelled CAII (AID 1122); details: CAII-A647 binding fluorescence, higher = more signal
[6] = COS7 lysate on small-molecule microarray, probe aHis, 635 nm (AID 1123); details: COS7 cell lysate, fluorescence, higher = more signal;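 further: z-score combines 667nm fluorescence intensity with signal-to-noise per printed compound spot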
[7] = compound binding in COS7 lysate, probe aLAP1, primary screen, cell lysate, small-molecule microarray (AID 1124); details: probe aLAP1, fluorescence, higher = more signal;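 further: lysate comes from COS7 cells expressing LAP1 and is applied at 0.3 µg/mL; score merges spot fluorescence near 667 nm with signal-to-noise over triplicate slides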
[8] = test system: Sam68 (KHDRBS1); experiment: Sam68 small-molecule binders, primary screen, biochemical, small-molecule microarray, 635 nm fluorescence (AID 1125); details: small-molecule microarray binding, higher = more signal;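 further: score merges 667 nm channel intensity with signal to noise over triplicate slides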
[9] = test system: Chordin-like protein 2 (CHRDL2); experiment: CHRDL2 small-molecule binders, primary screen, biochemical, small-molecule microarray, 635 nm fluorescence (AID 1126); details: small-molecule microarray binding, fluorescence 635 nm; higher = more signal;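 further: printed compound slides probed with Chrdl2 protein at 4 µg/mL for 1 h at 4 C; score merges 667 nm emission intensity with signal to noise over three replicate slides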
[10] = molecular target: Concanavalin-A (Canavalia ensiformis) (UniProt P02866); experiment: ConA small-molecule binders, primary screen, artefact control for SMM control protein annotation, biochemical, small-molecule microarray, Alexa647 label, 635 nm (AID 1127); details: ConA-A647 binding fluorescence, higher = more signal;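 further: z combines 667 nm emission intensity with signal-to-noise across three replicate slides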
Concanavalin-A (Canavalia ensiformis), sequence (P02866 whole entry, looked up): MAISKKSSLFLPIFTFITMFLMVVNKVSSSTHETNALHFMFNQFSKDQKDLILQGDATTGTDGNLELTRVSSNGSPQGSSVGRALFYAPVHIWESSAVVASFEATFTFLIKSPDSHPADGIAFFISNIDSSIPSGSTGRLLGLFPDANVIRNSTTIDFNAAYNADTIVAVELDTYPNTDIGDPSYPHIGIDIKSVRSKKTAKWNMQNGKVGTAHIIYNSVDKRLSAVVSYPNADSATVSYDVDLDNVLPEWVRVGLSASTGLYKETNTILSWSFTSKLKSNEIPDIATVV

[11] = anti-His antibody binders, primary screen, artefact control for SMM control protein annotation, biochemical, small-molecule microarray, 635 nm fluorescence (AID 1128); details: anti-His Alexa647 antibody binding, higher = more signal;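 further: score merges feature fluorescence with signal-to-noise for each printed compound spot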
[12] = test system: Human papillomavirus type 1a E7 protein (residues 1-88); experiment: HPV1a E7 small-molecule binders, primary screen, biochemical, small-molecule microarray, residues 1-88, 635 nm (AID 1129); details: small-molecule microarray binding, fluorescence 635 nm; higher = more signal
[13] = molecular target: Focal adhesion kinase 1 (Homo sapiens) (UniProt Q05397); experiment: small-molecule microarray binders of FAK, primary screen, biochemical, 635/667 nm fluorescence, BSA, DTT (AID 1130); details: PTK2 binding, 635 nm fluorescence, higher = more signal;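 further: composite of spot emission at 667 nm and signal to noise over triplicate slides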
Focal adhesion kinase 1 (Homo sapiens), sequence (Q05397 whole entry, looked up): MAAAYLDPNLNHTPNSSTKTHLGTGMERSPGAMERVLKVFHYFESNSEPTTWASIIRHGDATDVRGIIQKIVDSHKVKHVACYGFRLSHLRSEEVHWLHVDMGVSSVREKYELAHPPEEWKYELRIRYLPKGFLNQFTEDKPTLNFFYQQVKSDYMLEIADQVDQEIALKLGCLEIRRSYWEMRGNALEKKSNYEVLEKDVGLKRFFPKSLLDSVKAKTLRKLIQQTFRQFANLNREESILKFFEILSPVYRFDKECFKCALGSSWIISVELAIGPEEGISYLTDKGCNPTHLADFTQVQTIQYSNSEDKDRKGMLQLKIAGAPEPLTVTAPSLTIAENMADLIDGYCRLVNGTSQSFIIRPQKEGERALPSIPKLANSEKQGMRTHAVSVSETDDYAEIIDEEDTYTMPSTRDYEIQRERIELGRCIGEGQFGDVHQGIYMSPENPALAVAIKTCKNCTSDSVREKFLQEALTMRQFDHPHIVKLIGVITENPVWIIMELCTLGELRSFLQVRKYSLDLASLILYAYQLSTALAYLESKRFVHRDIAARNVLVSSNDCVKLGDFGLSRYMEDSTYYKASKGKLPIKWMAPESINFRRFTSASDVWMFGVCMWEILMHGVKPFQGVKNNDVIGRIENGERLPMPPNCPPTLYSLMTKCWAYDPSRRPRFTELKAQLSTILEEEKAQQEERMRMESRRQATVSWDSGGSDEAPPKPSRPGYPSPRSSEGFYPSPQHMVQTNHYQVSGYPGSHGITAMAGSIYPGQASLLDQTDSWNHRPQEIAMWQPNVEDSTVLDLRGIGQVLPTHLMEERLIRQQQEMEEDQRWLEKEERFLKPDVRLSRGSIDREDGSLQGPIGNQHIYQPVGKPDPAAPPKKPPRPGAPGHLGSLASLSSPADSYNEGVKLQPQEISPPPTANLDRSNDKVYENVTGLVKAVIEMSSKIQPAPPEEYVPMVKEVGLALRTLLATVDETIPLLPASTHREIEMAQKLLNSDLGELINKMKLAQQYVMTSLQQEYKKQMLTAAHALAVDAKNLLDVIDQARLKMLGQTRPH

[14] = test system: Fibrinogen (Alexa647-labelled); experiment: fibrinogen binders on compound microarrays, profiling panel, artefact control for SMM control-protein annotation, biochemical, small-molecule microarray, 635/667 nm fluorescence (AID 1131); details: fibrinogen-A647 binding fluorescence, higher = more signal;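 further: z-score merges 667 nm fluorescence with per-spot signal-to-noise over triplicate slides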
[15] = molecular target: Follistatin (Homo sapiens) (UniProt P19883); experiment: follistatin binders on small-molecule microarrays, primary screen, biochemical, small-molecule microarray, 635/667 nm fluorescence (AID 1132); details: FST binding, 635 nm fluorescence, higher = more signal
Follistatin (Homo sapiens), sequence (P19883 whole entry, looked up): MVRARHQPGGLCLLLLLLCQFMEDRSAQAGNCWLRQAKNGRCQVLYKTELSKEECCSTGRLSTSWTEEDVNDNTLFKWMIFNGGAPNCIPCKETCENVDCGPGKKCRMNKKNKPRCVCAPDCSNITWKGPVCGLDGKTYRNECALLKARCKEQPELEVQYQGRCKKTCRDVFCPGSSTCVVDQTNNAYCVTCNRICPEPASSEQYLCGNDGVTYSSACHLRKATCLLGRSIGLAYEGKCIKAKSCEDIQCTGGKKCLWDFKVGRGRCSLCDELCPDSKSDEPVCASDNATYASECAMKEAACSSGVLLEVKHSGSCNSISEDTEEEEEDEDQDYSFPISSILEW

[16] = molecular target: Fibroblast growth factor 2 (Homo sapiens) (UniProt P09038); experiment: FGF2 binders on small-molecule microarrays, primary screen, biochemical, small-molecule microarray, 635/667 nm fluorescence (AID 1133); details: small-molecule microarray binding, FGF2, fluorescence 635/667; higher = more signal
Fibroblast growth factor 2 (Homo sapiens), sequence (P09038 whole entry, looked up): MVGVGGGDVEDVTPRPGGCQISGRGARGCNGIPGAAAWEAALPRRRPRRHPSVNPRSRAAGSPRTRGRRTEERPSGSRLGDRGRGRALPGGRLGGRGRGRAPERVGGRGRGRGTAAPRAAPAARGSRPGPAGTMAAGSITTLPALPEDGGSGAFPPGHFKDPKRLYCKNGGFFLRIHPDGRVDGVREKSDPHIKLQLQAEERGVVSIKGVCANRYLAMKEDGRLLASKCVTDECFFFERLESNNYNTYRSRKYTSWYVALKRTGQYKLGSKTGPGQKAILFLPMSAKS

[17] = mitochondrial membrane potential change in A549 cells, profiling panel, cell-based, JC-1 fluorescence, basal, 24 h, 100 nL (AID 1138); details: higher = more signal;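 further: A549 lung adenocarcinoma cells under basal conditions with no added stimulus; test concentration not given here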
[18] = test system: Lefty1; experiment: Lefty1 binders on small-molecule microarrays, primary screen, biochemical, small-molecule microarray, 635/667 nm fluorescence (AID 1139); details: small-molecule microarray binding, fluorescence 635/667; higher = more signal
[19] = test system: wheat germ agglutinin (Triticum aestivum), Alexa647-labelled; experiment: wheat germ agglutinin binders on compound microarrays, profiling panel, artefact control for SMM control-protein annotation, biochemical, small-molecule microarray, 635/667 nm fluorescence (AID 1140); details: WGA-A647 binding, 635 nm fluorescence, higher = more signal;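 further: score merges 667 nm feature emission with signal to noise over triplicate slides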
[20] = molecular target: Luciferin 4-monooxygenase (Photinus pyralis) (UniProt P08659); experiment: firefly luciferase enzyme inhibitors, primary screen, biochemical, luminescence, purified enzyme, 2006 set (AID 1141); details: SteadyGlo luminescence, 30 min, higher = more signal, called active from +8 up or from −8 down;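 further: cell-free assay with purified firefly luciferase at 100 ng per well in PBS; test concentration not given here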
Luciferin 4-monooxygenase (Photinus pyralis), sequence (P08659 whole entry, looked up): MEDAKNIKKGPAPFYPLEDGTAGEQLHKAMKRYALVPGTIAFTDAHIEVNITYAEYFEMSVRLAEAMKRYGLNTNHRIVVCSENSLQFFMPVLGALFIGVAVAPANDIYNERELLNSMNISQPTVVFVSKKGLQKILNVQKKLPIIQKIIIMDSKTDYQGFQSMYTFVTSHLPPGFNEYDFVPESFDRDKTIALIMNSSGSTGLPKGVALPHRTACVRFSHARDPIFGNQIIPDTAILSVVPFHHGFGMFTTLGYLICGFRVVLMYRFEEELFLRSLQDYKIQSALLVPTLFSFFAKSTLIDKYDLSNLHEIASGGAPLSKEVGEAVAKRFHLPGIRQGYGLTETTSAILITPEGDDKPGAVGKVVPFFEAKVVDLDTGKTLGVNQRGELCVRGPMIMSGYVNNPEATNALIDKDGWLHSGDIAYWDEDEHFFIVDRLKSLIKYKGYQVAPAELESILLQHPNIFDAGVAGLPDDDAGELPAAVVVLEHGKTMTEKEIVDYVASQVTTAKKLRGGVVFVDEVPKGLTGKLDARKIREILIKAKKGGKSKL

Compound | composite z-score [1] | composite Z-score [2] | composite z-score [3] | composite z-score [4] | composite z-score [5] | composite z-score [6] | composite z-score [7] | composite z-score [8] | composite z-score [9] | composite z-score [10] | composite z-score [11] | composite z-score [12] | composite z-score [13] | composite z-score [14] | composite z-score [15] | composite z-score [16] | z-score [17] | composite z-score [18] | composite z-score [19] | z-score [20]
Cc1cc2c(nc1C)CCCN2CC(O)CN1CCCc2nc(C)c(C)cc21 | -0.293 | 2.34 (inactive) | 0.308 | 0.054 | 0.798 | 1.21 | 0.446 | 0.651 | 0.633 | 0.879 | 1.92 | -0.0317 | 0.281 | -0.575 | 0.817 | 1.06 | -0.685 | 0.454 | 0.562 | 0.723 (inactive)
COc1ccc(COC(=O)NN=C2C[C@@H](O)[C@@H](O)[C@@H]3[C@@H]4C(=O)N(c5ccc(F)cc5F)C(=O)[C@@H]4CC[C@H]23)cc1 | 0.446 | 3.84 (inactive) | 0.0961 | -0.157 | -0.0507 | -0.181 | 0.0054 | -0.169 | -0.293 | 0.0493 | 0.524 | -0.199 | 0.168 | 0.89 | -0.469 | 0.0314 | -0.654 | -0.773 | 0.4 | 0.732 (inactive)
COCOc1ccc(Br)cc1C(=O)[C@@H]1O[C@H]1c1cccc(OC)c1 | 0.591 | 0.374 (inactive) | -0.122 | -0.108 | 0.041 | 0.696 | 0.0365 | -0.395 | 0.589 | -1.26 | -0.183 | 0.513 | 0.0147 | 0.488 | 0.339 | -0.0753 | 1.1 | 0.346 | 0.432 | -0.54 (inactive)
CC(=O)OC[C@H]1O[C@H](CC=NO[C@H](C)c2cn([C@H](CO)Cc3ccccc3)nn2)C=C[C@@H]1OC(C)=O | 0.376 | -0.0641 (inactive) | 0.108 | -0.0482 | -0.0934 | 0.154 | 0.0588 | 1.29 | 0.41 | 0.597 | 0.499 | 0.777 | -0.0453 | 0.0573 | 0.69 | 0.494 | -0.866 | 0.732 | 0.439 | 0.809 (inactive)
Cc1ccc(S(=O)(=O)OC[C@H]2CN3[C@H](c4ccc(Br)cc4)[C@@H](C)CC[C@H]3C(=O)O2)cc1 | 0.122 | -0.446 (inactive) | -0.0918 | -0.147 | 0.366 | 0.393 | 0.0759 | 0.893 | 0.0388 | 0.818 | 0.924 | 0.269 | 0.0817 | 0.596 | 1.1 | 1.45 | 1.78 | 0.198 | 0.11 | -0.849 (inactive)
O=c1n(-c2ccccc2)c(=O)n2n1CC[C@@H]1C(=NOCc3ccccc3)[C@H]3O[C@H]3[C@@H](O)[C@@H]12 | -0.101 | 0.371 (inactive) | -0.179 | -0.189 | 0.745 | -0.539 | -0.289 | -0.712 | -0.0034 | -0.073 | 0.103 | -0.0945 | 0.0844 | -0.468 | 0.265 | 0.373 | 0.397 | 0.293 | 0.0398 | 0.0189 (inactive)
CO[C@@H]1COC(=O)[C@H](CCSC)NC(=O)CC=C[C@@H](C)COC(=O)[C@H](C)NC(=O)CC=C[C@H]1C | -1.04 | 0.327 (inactive) | 0.187 | -0.0907 | -0.0169 | -0.395 | 0.36 | 1.28 | 1.15 | -0.19 | -0.229 | 0.255 | -0.342 | -0.433 | 0.96 | 1.62 | 0.812 | 1.2 | -0.543 | -1.2 (inactive)
COc1ccc(O[C@H]2C=C[C@@H](c3ccccc3)O[C@@H]2CON=C2[C@H]3CCn4c(=O)n(-c5ccccc5)c(=O)n4[C@H]3[C@H](O)[C@@H]3O[C@H]23)cc1 | 0.67 | 0.125 (inactive) | -0.0282 | -0.132 | 0.405 | 0.455 | 0.244 | 1.18 | 0.276 | 0.817 | -0.444 | 1.05 | 0.0673 | 0.335 | 0.356 | 0.199 | -0.336 | 0.451 | 0.883 | 0.618 (inactive)
CC(=O)O[C@H]1C2=CO[C@H](C)[C@H]3[C@H]4C5=C([C@H](O)[C@H]6O[C@H]6C5=O)[C@H](OC4C)[C@@]23C(=O)[C@@H]2O[C@@H]21 (stereo not given in full) | 0.767 | 0.719 (inactive) | 0.0836 | -0.0357 | 0.357 | 0.249 | 0.228 | 0.583 | 0.0249 | -0.185 | -0.497 | 0.121 | -0.703 | -0.331 | -0.436 | 1.35 | -0.837 | 0.0873 | -0.515 | -0.413 (inactive)
O=C(NN=C1C[C@@H](O)[C@@H](O)[C@@H]2[C@@H]3C(=O)N(Cc4ccccc4)C(=O)[C@@H]3CC[C@@H]12)OCc1ccccc1 | -0.225 | 0.586 (inactive) | 0.0591 | -0.129 | -0.362 | -0.723 | -0.169 | -0.917 | 0.476 | -0.292 | 0.298 | -0.0375 | -0.0741 | 0.272 | 0.165 | 0.242 | 0.257 | 0.321 | -0.148 | 0.472 (inactive)
CCOC(=O)[C@H](Cc1ccccc1)NC(=O)CCC1CC(OC(=O)NCc2cccc3ccccc23)CC2(CCCC(COC(=O)NCC(c3ccccc3)c3ccccc3)O2)O1 (stereo not given in full) | 0.313 | 0.793 (inactive) | 0.062 | -0.169 | 0.394 | 0.468 | -0.0448 | 0.914 | 0.203 | 0.256 | 1.06 | 0.455 | 0.384 | 0.853 | 0.411 | 0.39 | -0.243 | 0.589 | -0.0722 | 0.611 (inactive)
